Results as given in PubChem BioAssay (EPA / NIEHS).
Activity calls are given as the source filed them. The calls were made as follows: active = hit-call score of the fitted dose curve at least 0.9, where 1 is the maximum; inactive = score below 0.9.

These compounds were tested on Interleukin-1 alpha (IL1a), IL1A (gene 3552) (assay: BSK_LPS_IL1a: BioMAP Diversity Plus: LPS Assay for Interleukin-1 alpha (IL1a) Biomarker Activity (AID 2283080)). Conditions: primary human HUVEC with PBMC; actives raise or lower the signal.
Procedure: BSK_LPS is a cell-based, multiplexed-readout assay that uses umbilical vein endothelium and peripheral blood mononuclear cells, a human vascular primary cell co-culture, with measurements taken at 24 hours after chemical dosing in a 96-well plate.BSK_LPS_IL1a is an assay component measured in the BSK_LPS assay. It measures IL-a antibody related to regulation of gene expression using ELISA technology.Data from the assay component BSK_LPS_IL1a was analyzed into 1 assay endpoint. This assay endpoint, BSK_LPS_IL1a, was analyzed with bidirectional fitting relative to DMSO as the negative control and baseline of activity. Using a type of binding reporter, gain or loss-of-signal activity can be used to understand changes in the signaling as they relate to the gene IL1A. Furthermore, this assay endpoint can be referred to as a primary readout, because this assay has produced multiple assay endpoints where this one serves a signaling function. To generalize the intended target to other relatable targets, this assay endpoint is annotated to the cytokine intended target family, where the subfamily is interleukins.
The levels of cell surface (or secreted, indicated by the prefix "s") biomarker endpoints were measured by ELISA. Overt cytotoxicity to cells in confluent adherent cultures (all systems other than the BT system) was assessed by measuring total protein levels using sulforhodamine B (SRB) staining in parallel cultures at the time of biomarker measurements, indicated as SRB endpoints. For proliferation assays for adherent cell types, individual cell types are cultured at sub-confluence and relative cell numbers quantified by SRB staining at time points optimized for each system (48 h: 3C and CASM3C systems; 72 h: BT and HDF3CGF systems; 96 h: SAg system). SRB was performed by staining cells with 0.1% SRB after fixation with 10% TCA and reading wells at 560 nm.Viability and proliferation of PBMC (T cells) was quantified by Alamar Blue reduction for the SAg and BT systems. For PBMC viability (referred to as PBMC Cytotoxicity within the assay endpoint names), cells were plated (75,000/well in a 96-well plate) and then chemical samples added for 1 h before addition of activators, SEB and TSST-1 (20 ng/mL final concentration each). Cells were incubated for 90 h. Then, Alamar Blue (20 uL/well) (Invitrogen, Cat DAL1100) was added for 6 h, and the plates were read with a fluorescence microplate reader at 546/580 nm (excitation/emission). For PBMC proliferation, cells were plated and activated as above but incubated for only 16 h prior to addition of Alamar Blue. Plates were read after 6 h.

| SMILES | outcome | AC50 |
| --- | --- | --- |
| O=[Si]=O | inactive |  |
| CC(C)c1cccc(C(C)C)c1 | inactive |  |
| Cc1cc(SC2=C(O)C[C@@](CCc3ccc(N)cc3)(C(C)C)OC2=O)c(C(C)(C)C)cc1CO | inactive |  |
| O=C1OC(c2ccc(O)cc2)(c2ccc(O)cc2)c2ccccc21 | inactive |  |
| CC(COCC(C)OC(=O)c1ccccc1)OC(=O)c1ccccc1 (stereo not given) | inactive |  |
| CC(=O)OC1CC(C)OC(C)O1 (stereo not given) | inactive |  |
| C/C=C/C=C/C(=O)O | inactive |  |
| CC(N)=O | inactive |  |
| CCCCC(CC)COP(=O)(OCC(CC)CCCC)OCC(CC)CCCC (stereo not given) | inactive |  |
| O=C(NS(=O)(=O)/C=C/c1cccs1)c1ccc(F)cc1Br | inactive |  |
| CC(C)(C)c1ccccc1 | inactive |  |
| Oc1ccccc1O | inactive |  |
| CCCCCCC(C=O)=Cc1ccccc1 |  | 33.6 µM (active) |
| CC(=O)S[C@H](C(=O)N[C@H]1Cc2ccccc2[C@H]2CCC[C@@H](C(=O)O)N2C1=O)C(C)C | inactive |  |
| CC(C)OC(=O)C(C)(C)Oc1ccc(C(=O)c2ccc(Cl)cc2)cc1 | inactive |  |
| CCCC(=O)O | inactive |  |
| CCCC[C@H]1CN(CC2CCOCC2)C(=O)OC12CCN(C1(C)CCN(C(=O)c3c(C)ncnc3C)CC1)CC2 | inactive |  |
| COC(=O)CCC(=O)OC | inactive |  |
| O=C(N[C@@H](c1ccccc1)[C@@H]1CCCCN1)c1cccc(C(F)(F)F)c1Cl |  | 20 µM (active) |
| O=C1CCCCC1 | inactive |  |

| SMILES | outcome | AC50 |
| --- | --- | --- |
| O=C(O)CN(CC(=O)O)CC(=O)O | inactive |  |
| C/C=C/c1ccc(OC)cc1 | inactive |  |
| CC(C)c1cccc(C(C)C)c1NC(=O)NS(=O)(=O)c1cc(C(C)(C)O)co1 | inactive |  |
| COC(=O)[C@H]1[C@H]2C[C@@H]3c4[nH]c5cc(OC)ccc5c4CCN3C[C@H]2C[C@@H](OC(=O)c2cc(OC)c(OC)c(OC)c2)[C@@H]1OC |  | 22.6 µM (active) |
| O=C(Oc1ccccc1)c1cccc(C(=O)Oc2ccccc2)c1 | inactive |  |
| Cc1c(C)c2c(c(C)c1O)CCC(C)(COc1ccc(CC3SC(=O)NC3=O)cc1)O2 (stereo not given) |  | 32.7 µM (active) |
| CCc1cc(C2=C(C(=O)O)N(c3ccccc3C(F)(F)F)S(=O)(=O)c3ccccc32)cc2c1OCO2 | inactive |  |
| CC1=C(C)S(=O)(=O)CCS1(=O)=O | inactive |  |
| CS(=O)(=O)c1ccc([C@@H](C[C@H]2CCC(=O)C2)C(=O)Nc2cnccn2)cc1Cl | inactive |  |
| O=Cc1ccccc1C=O | inactive |  |
| O=NO | inactive |  |
| CC(=O)O | inactive |  |
| CC(=O)CC(c1ccccc1)c1c(O)c2ccccc2oc1=O (stereo not given) | inactive |  |
| C#CC(O)C(CC)CCCC (stereo not given) | inactive |  |
| Cc1ccc(C(C)(C)C)c(O)c1 | inactive |  |
| OCC(O)CO | inactive |  |
| C=CCc1ccc(OC)c(OC)c1 | inactive |  |
| COc1ccc(C(=O)Nc2nc3ccccc3c(NCc3ccccc3)c2C#N)cc1 | inactive |  |
| CCCCc1nc2cccnc2n1Cc1ccc(-c2ccccc2-c2nnn[nH]2)cc1 | inactive |  |
| O=C(O)CC(O)(CC(=O)O)C(=O)O | inactive |  |
